Screens (PubChem)
ALDH1A1 block: blocks purified human ALDH1A1 activity; Potency, µM (titrated, usually from 75.3 µM), for inactives: top-dose activity, negative = inhibition, actives largely listed as inhibitors; 220,000 tested, 7.3% active; Purified ALDH1A1, NADH fluorescence, propionaldehyde substrate; active means well fitted inhibition curve with a large enough effect, not every such curve was filed as active; inconclusive means small, poorly fitted or top-dose-only effect, or another doubt; inactive means no such curve, though single readings can be large or run the other way;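 further: potency means the concentration at half of the fitted maximal effect; plate controls were no enzyme wells and a reference inhibitor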
HttQ103 aggreg: inhibitors of mutant huntingtin aggregate formation in PC12 cells. Potency, µM (titrated, usually from 46.1 µM), for the others: top-dose activity change, negative = inhibition, usual class: inhibitors. AID 1688. 220,000 tested, 1.1% active. PC12 HttQ103-GFP aggregates, Acumen cytometry, 40 h; further: potency means the concentration at half of the fitted maximal effect; on the % scale 0 is the no-effect control and ±100 the full control effect; nearly all actives have a fitted effect of over 60% in size
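Steps: seed 1500 PC12 HTTQ103-GFP cells/well; add tebufenozide, 100 nM final; add compound titration; add ATPLite reagent; quantify GFP aggregates by laser scanning cytometry.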
HPGD inh: inhibitors of human 15-hydroxyprostaglandin dehydrogenase (HPGD). P15428. purified HPGD, NADH fluorescence kinetic, PGE2 substrate. Potency, µM, inactives show at the highest dose activity change, negative = inhibition, actives largely listed as inhibitors. 150,000 tested, 4.3% active; active means well fitted inhibition curve with a large enough effect, not every such curve was filed as active; inconclusive means small, poorly fitted or top-dose-only effect, or another doubt; inactive means no such curve, though single readings can be large or run the other way; further: potency means the concentration at half of the fitted maximal effect; on the % scale 0 is the no-effect control and ±100 the full control effect
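NADH formation kinetics: reaction with 30 uM PGE2 and 1 mM NAD+ (final), 20 nM enzyme, Tris-HCl pH 8 with Tween 20, after 15 min compound preincubation at room temperature. Fluorescence change, last versus first of five reads.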
HTT cytoprotect: protects HTT-Q103 PC12 cells, measured by ATP. Potency, µM (highest dose often 56.4 µM), for the others: cytoprotection (ATP increase), hits mostly activators. 230,000 tested, 0.14% active. PC12 HTT-Q103 induced, cytoprotection, ATP luminescence, 40 h; further: potency means the concentration at half of the fitted maximal effect; % of control where 0% means no effect; nearly all actives have a fitted effect of over 45% in size
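Cells were plated at 1500 per well in phenol red-free DMEM with 5% equine and 5% calf serum. Tebufenozide (100 nM final) and compounds were added, then ATPlite reagent, and luminescence was read.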
CBFb RUNX1 block: blocks binding between human CBF-beta and RUNX1; AlphaScreen CBFb-His/RUNX1-biotin binding, biochemical; Potency, µM (series often up to 59.8 µM), inactives show top-dose activity, negative = inhibition, usual class: inhibitors; 230,000 tested, under 10 active; AID 1477; further: % of control where 0% means no effect
Target sequence (Q01196 whole entry, looked up): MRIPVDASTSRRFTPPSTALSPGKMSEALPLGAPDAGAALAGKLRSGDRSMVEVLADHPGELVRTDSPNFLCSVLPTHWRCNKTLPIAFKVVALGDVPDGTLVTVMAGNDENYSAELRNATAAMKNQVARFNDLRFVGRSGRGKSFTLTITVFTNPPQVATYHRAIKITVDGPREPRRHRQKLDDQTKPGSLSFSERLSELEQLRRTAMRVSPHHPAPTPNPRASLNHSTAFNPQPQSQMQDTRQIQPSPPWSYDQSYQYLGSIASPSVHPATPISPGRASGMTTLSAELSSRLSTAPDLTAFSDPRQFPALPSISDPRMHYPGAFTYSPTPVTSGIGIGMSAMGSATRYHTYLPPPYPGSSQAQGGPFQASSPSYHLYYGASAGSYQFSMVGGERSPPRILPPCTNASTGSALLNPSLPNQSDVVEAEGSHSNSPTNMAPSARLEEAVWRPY
Target sequence (Q13951 whole entry, looked up): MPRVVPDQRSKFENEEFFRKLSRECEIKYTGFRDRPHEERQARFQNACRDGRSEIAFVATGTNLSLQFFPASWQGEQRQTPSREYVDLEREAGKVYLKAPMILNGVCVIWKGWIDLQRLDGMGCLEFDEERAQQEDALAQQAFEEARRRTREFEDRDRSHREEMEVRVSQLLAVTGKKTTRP
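Compounds were screened at multiple concentrations against a preformed CBF-beta(His)/RUNX1(biotin) complex (30 nM of each) for 15 min at room temperature, followed by 90 min with nickel and streptavidin beads and AlphaScreen reading.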
PNC assembly inh: blocks assembly of the perinucleolar compartment. 140,000 tested, 3.1% active. activity change (PNC), negative = inhibition, % at 10 µM. PC3M PTB-GFP, PNC prevalence imaging, 16 h; active compounds read low;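 active means readout at or below -70, meaning at least 70% loss of cells showing the perinucleolar compartment, a nuclear body marking cancer cells; inconclusive means readout between -30 and a set limit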;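 further: plate controls were DMSO wells for no effect and camptothecin positive control wells for full effect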
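PC3M cells stably expressing PTB-GFP, 750–1000 cells/well, treated 16 h at 37 °C with compound (23 nl of library stock), in duplicate. After paraformaldehyde fixation and Hoechst stain, imaged at 20x; PNC prevalence scored by image analysis.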
* = called active by the depositor; ? = inconclusive; . = not tested or not shown; [ ] = remark or other dose. Rows were chosen to be rich in hits. Some 11% of all compounds tested hit in one or more screens of this group. Unless noted, the call rests on the fitted dose curve; in most records, active means well fitted curve in the direction sought with a large enough effect; inconclusive means small, poorly fitted or top-dose-only effect, or another doubt; inactive means no such curve, though single readings can be large; an effect the other way counts as inactive or inconclusive.

SMILES | ALDH1A1 block | HttQ103 aggreg | HPGD inh | HTT cytoprotect | CBFb RUNX1 block | PNC assembly inh
C[N+](C)(C)C(C1=CCCC1=O)c1ccccc1 (centres undefined) | -15%[13.5 µM] | . | -1% | . | . | .
O=C(Nc1nc2ccc(S(=O)(=O)N3CCCCC3)cc2s1)c1cccnc1 | -4% | -12% | -10% | -26% | -2% | 39
CCc1ccc(CCC(=O)Nc2nnc(C)s2)o1 | -12% | ? | -5% | -1% | 9% | -22
O=C(c1cnn2c1NC(c1ccco1)CC2C(F)(F)F)N1CCN(c2cccc(Cl)c2)CC1 (centres undefined) | 3.2µM* | 22µM* | -28% | -6%[0.074 µM] | -9% | -22
Cc1ccc(/C=C/C2=Cc3c(sc(NC(=O)CSc4n[nH]c(N)n4)c3C#N)C(C)(C)C2)o1 | 0.79µM* | 24% | ? | -14% | -14% | -3
CN(CC(=O)Nc1ccc(Cl)cc1)CC(=O)Nc1ccc(C(N)=O)cc1 | 32µM* | 29% | . | -39% | 7% | .
CCOC(=O)c1ccc(CNC(=O)c2cc(C(C)(C)C)oc2C)o1 | 25µM* | -8% | -6% | -10%[0.074 µM] | -5% | -14
COC(=O)c1cnn2c(C)c(Cc3cccc(F)c3)c(C)nc12 | ? | -1% | ? | -9% | 0% | -88*
C=Cc1c(C)c2cc3nc(cc4[nH]c(cc5nc(cc1[nH]2)C(C)=C5CCC(=O)O)c(CCC(=O)OC)c4C)[C@@]1(C)C3=CC=C(C(=O)OC)[C@H]1C(=O)OC (tested in a mixture with another compound) | 3%[20.9 µM] | 10% | -5% | -47% | ? | .
CN(C)c1ncc(CN2CCC(CO)(CCCc3ccccc3)CC2)s1 | . | -6%[9.22 µM] | . | 14%[10 µM] | -3% | .
Cc1ccc(OCCSCc2nnc(NC(=O)Nc3cccc(Cl)c3)s2)cc1 | 2% | 8.9µM* | -8% | . | 2% | ?
COc1cccc(-c2nnc(NC(=O)c3ccc4ncsc4c3)o2)c1 | ? | ? | -26% | . | -9% | 12
O=C(c1cn(-c2ccccc2)nc1-c1ccc(Br)cc1)N1CCOCC1 | -2% | 12% | -6% | . | 6% | -114*
CCN1CCCC1CN=Cc1c(O)n(-c2ccccc2)c(=O)c2ccccc12 (centres undefined) | ? | -21% | -28% | -14%[0.074 µM] | 0% | -92*
N#Cc1c(N2C(=O)C3C4C=CC(C4)C3C2=O)sc2c1CCC2 (centres undefined) | 18µM* | -6% | -12% | 3% | 10% | 11
CCCN(CC1CC1)C(=O)CSc1ncnc2sc(C)c(C)c12 | -13% | -36% | 28µM* | 3% | 1% | -8
COc1cccc(CNc2ccccc2O)c1OCc1ccccc1F | 14µM* | 6% | . | . | ? | .
CN(C)C(CNC(=O)c1ccc2c(=O)n(-c3ccccc3F)c(=S)[nH]c2c1)Cc1ccccc1 (centres undefined) | 13µM* | 5% | . | -7% | 1% | .
C=CCN(CC=C)CCCOc1ccc(Br)cc1Cl | 1% | 11% | . | -11% | -4% | .
CN1C=CC=C/C1=C1\SC(=S)N(c2ccccc2)C1=O | 11µM* | 17% | -12% | -11% | -11% | 19
CCCCN1C(=O)C2(NNc3ccccc3O2)c2ccccc21 (centres undefined) | 0.28µM* | 28% | 32µM* | 6% | ? | ?
CC(C)OC(C)C | . | . | . | . | 0% | .
Cc1ccc(Nc2ccc(NCc3ccccc3)nn2)cc1C | -4% | 1% | -24% | . | -18% | 22
O=C(Nc1nnc(C2CC2)s1)C1COc2ccccc2O1 (centres undefined) | -2% | -14% | . | -58%[10 µM] | 0% | .
C[C@@]12C[C@H](O)[C@@H]3[C@H](CCC4=CC(=O)CC[C@]43C)[C@H]1CC[C@@H]2c1csc(N)n1 | . | . | . | -3%[10 µM] | . | .
SMILES | ALDH1A1 block | HttQ103 aggreg | HPGD inh | HTT cytoprotect | CBFb RUNX1 block | PNC assembly inh
Cc1ccc(C(=O)N2CC(C)OC(C)C2)cc1[N+](=O)[O-] (centres undefined) | 9% | -19%[9.22 µM] | . | -17%[10 µM] | 2% | .
COC(=O)NC(/C(C(=O)OC)=C(\C)NCc1ccccc1)c1ccco1 (centres undefined) | 18%[13.5 µM] | . | . | -11%[10 µM] | 5%[13.1 µM] | .
CCOC(=O)c1c(C)[nH]c(C)c1C(=O)CSc1nc2ccccc2c(=O)n1-c1ccc(Cl)cc1 | ? | 20µM* | -6% | . | -7% | ?
COc1cc(C)c(CNc2ccc(OC)c(OC)c2)cc1C | 25µM* | 7% | -17% | -19%[10 µM] | ? | 0
C/C(=N/NC(=O)c1cccnc1)C1=C(O)CC(C)(C)CC1=O | 4% | -19% | . | 14% | -3% | .
CSc1ccccc1-n1nnnc1SCC(=O)Nc1ccccc1C | 13µM* | -2% | 0% | -3% | 0% | -14
Cc1ccccc1Nc1nnc(SCC(=O)NC2CCCc3ccccc32)s1 (centres undefined) | -7% | 4% | -12% | 34%[10 µM] | -4% | -12
S=C(c1ccc(-c2cc(Cl)ccc2Cl)o1)N1CCCCC1 | 3% | -3% | 7.9µM* | -53%[10 µM] | -5% | ?
CC(OC(=O)CN(C)S(=O)(=O)c1ccc(Cl)cc1)C(=O)Nc1cccc(Cl)c1 (centres undefined) | 3% | -9% | -20% | -14% | 12% | 97
Cc1ccccc1NC(=O)CSC(N)=O | 0.79µM* | 4% | ? | -3%[10 µM] | 8% | 13
O=C(CN1CCN(S(=O)(=O)c2ccc(Br)cc2)CC1)Nc1ccccc1F | 28µM* | -5% | -16% | 11% | -1% | 18
O=C(CCC(=O)OCC(=O)c1cccc([N+](=O)[O-])c1)Nc1ccccc1Cl | -8% | 6% | 0% | 7% | 0% | 6
CN(C)CCN(C)Cc1ccc2c(c1)Cc1ccccc1-2 | 11µM* | 17% | -15% | 22% | 1% | 30
Fc1ccccc1CN1CCCCCCC1 | 14µM* | -3% | -7% | -2% | -6% | ?
CC(=O)Nc1nc(C)c(-c2csc(Nc3cccc([N+](=O)[O-])c3)n2)s1 | -4% | -18% | -22% | -34% | -1% | 9
C[C@@H](O)C(N)C(=O)O (some centres undefined) | . | . | . | . | 8% | .
C=CCN1C(=O)/C(=C/c2ccc(O)cc2)S/C1=N/c1nccs1 | 3.2µM* | ? | -8% | -11%[10 µM] | -2% | 3
COc1c(-c2coc3cc4c(cc3c2=O)CC(O)C(C)(C)O4)ccc2c1C=CC(C)(C)O2 (centres undefined) | ? | . | 16µM* | -357% | 19% | .
O=C(NCCN1CCCCC1)c1ccc2c(c1)OCCO2 | -10% | 1%[9.22 µM] | 8.9µM* | -9% | 18% | 29
O=c1c2ccccc2nc(SCc2ccccc2)n1Cc1ccco1 | 20µM* | -16% | -25% | 5%[10 µM] | 17% | 5
CCOc1ccc(S(=O)(=O)N2CCN(C(=O)c3sccc3C)CC2)cc1 | -8% | -38% | -12% | 29% | -3% | 60
COc1ccc2c(c1)[n+]([O-])c(/C(C)=N/NC(N)=S)c(C)[n+]2[O-] | . | . | . | 0%[10 µM] | . | .
O=c1c(-c2ccc(Cl)cc2)nc2cnc(N3CCOCC3)nc2n1-c1ccccc1 | ? | . | . | 3% | . | .
